Experimental data taken from PubChem BioAssay AID588683 (Broad Institute, 2011).
Results with a measured potency or affinity are listed apart. The source made the active and inactive calls. How the calls were made is not given here.

Target: Kelch-like ECH-associated protein 1 (Homo sapiens) + Nuclear factor erythroid 2-related factor 2 (Homo sapiens) (UniProt Q14145+Q16236)
Test: Keap1-Nrf2 protein-protein interaction inhibitors, dose response, biochemical, fluorescence polarization, cherry-picked samples (AID 588683);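 further: Kelch domain of Keap1 binding a fluorescein-labelled 9mer Nrf2 peptide; more negative means stronger inhibition of peptide binding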

Sequence of Kelch-like ECH-associated protein 1 (Homo sapiens) + Nuclear factor erythroid 2-related factor 2 (Homo sapiens) (Q14145 whole entry, looked up, the tested form may be a part): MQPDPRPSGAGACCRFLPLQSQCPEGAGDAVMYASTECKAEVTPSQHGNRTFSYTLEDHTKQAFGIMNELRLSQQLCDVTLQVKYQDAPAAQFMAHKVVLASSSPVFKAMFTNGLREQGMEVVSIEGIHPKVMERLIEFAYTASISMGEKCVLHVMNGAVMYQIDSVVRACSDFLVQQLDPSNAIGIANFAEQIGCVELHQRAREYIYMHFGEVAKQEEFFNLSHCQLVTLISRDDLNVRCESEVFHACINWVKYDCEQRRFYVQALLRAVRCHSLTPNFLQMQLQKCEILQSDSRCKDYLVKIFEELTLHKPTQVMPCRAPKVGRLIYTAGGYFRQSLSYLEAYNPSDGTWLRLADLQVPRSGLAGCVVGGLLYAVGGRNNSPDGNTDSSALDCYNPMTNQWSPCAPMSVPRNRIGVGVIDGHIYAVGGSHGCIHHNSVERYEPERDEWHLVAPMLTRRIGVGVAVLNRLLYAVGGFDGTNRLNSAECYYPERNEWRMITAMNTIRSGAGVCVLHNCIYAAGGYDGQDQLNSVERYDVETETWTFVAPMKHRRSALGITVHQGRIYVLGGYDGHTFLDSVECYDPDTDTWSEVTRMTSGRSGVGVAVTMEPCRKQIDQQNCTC
Sequence of Kelch-like ECH-associated protein 1 (Homo sapiens) + Nuclear factor erythroid 2-related factor 2 (Homo sapiens) (Q16236 whole entry, looked up, the tested form may be a part): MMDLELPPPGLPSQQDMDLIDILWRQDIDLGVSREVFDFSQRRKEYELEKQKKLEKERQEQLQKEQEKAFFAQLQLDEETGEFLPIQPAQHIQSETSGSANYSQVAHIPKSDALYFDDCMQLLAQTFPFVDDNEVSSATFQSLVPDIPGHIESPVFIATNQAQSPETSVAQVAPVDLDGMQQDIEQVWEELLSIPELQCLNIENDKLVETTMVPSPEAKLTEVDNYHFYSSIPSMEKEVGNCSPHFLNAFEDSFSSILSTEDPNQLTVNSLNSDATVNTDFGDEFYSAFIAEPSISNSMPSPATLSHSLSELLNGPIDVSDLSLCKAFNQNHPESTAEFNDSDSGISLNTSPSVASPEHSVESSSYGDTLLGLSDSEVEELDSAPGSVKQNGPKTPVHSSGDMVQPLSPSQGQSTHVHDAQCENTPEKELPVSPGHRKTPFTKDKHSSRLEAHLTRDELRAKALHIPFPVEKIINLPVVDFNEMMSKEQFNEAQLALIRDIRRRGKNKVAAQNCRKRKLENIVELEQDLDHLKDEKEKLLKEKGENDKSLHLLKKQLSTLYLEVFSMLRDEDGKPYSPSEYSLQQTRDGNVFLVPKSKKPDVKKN

COc1cc(/C=C/CN2CCN(CCC(C)C)C(CCO)C2)ccc1O (stereo not drawn)
outcome: inactive

Cc1nnsc1C(=O)N1CCN(c2ccc(F)cc2)CC1
outcome: inactive

COc1ccc(Nc2nc3ccccc3nc2-n2nc(C)cc2C)cc1
outcome: inactive

O=C1CCn2c1c(O)c1ccccc1c2=O
outcome: inactive

COc1ccc(C2OC34CCCCC3C(C#N)(C#N)C2(C#N)C(=N)O4)cc1 (stereo not drawn)
outcome: inactive

CN1/C(=C\C=C(/C#N)C(=O)Nc2ccc(Cl)cc2)C(C)(C)c2ccccc21
outcome: inactive

C=CCOC(=O)C1=C[C@H](c2csc3ccccc23)C[C@H](OCc2ccc(CO)cc2)O1
outcome: inactive

CC1(C)CC(=O)C2=C(C1)OC(N)=C(C#N)C2c1ccccc1[N+](=O)[O-] (stereo not drawn)
outcome: inactive

COc1ccc(OC)c(C(=O)c2coc3ccc(O)c(CN(C)C)c23)c1
outcome: inactive

O=C(Cc1ccc(S(=O)(=O)N2CCOCC2)s1)Nc1nc2c(s1)CCCC2
outcome: inactive

CCCCC(CC)C(=O)Oc1ccc(O)c(C(C)(C)C)c1 (stereo not drawn)
outcome: inactive

CCCC1C2CN(C(C)C)CC=C2C(C#N)=C(N)C1(C#N)C#N (stereo not drawn)
outcome: inactive

O=C(O)c1cccc(-n2cccc2/C=C2/NC(=O)N(c3ccc(Cl)cc3)C2=O)c1
outcome: inactive

N/C(=N/OC(=O)c1ccc(Cl)cc1)c1ncc([N+](=O)[O-])s1
outcome: inactive

CCOCCCn1c(=NC(=O)c2cccs2)c(C#N)cc2c(=O)n3ccccc3nc21
outcome: inactive

Oc1ccc2c(c1)OCC1(O)Cc3cc(O)c(O)cc3C21 (stereo not drawn)
outcome: inactive

CCC(=O)c1cn(CC(=O)Nc2ccc(OC)cc2)c2ccccc12
outcome: inactive

COc1ccc2c(c1)c1nc3ccccc3nc1n2CC(=O)OC(C)C
outcome: inactive

COCCCn1c(=NC(=O)c2ccccc2)c(C#N)cc2c(=O)n3cccc(C)c3nc21
outcome: inactive

O=C1c2ccccc2-c2onc3ccc(N4CCCC4)c1c23
outcome: inactive

Cc1nc(NS(=O)(=O)c2ccccc2)sc1NC(=O)OCCN(C)C
outcome: inactive

CN(C)c1ccc(/C=N/NC(=O)CCC(=O)NCc2ccccc2)cc1
outcome: inactive

COc1cc(CO)ccc1Oc1nc2ccccc2n2cnnc12
outcome: inactive

O=c1ccc2cc3c4c(c2o1)CCCN4CCC3
outcome: inactive

CNc1nnc(SCC(=O)c2cc(C)n(C3CC3)c2C)s1
outcome: inactive

Nc1c(C(=O)Nc2ccccc2F)sc2nc(Cc3ccccc3)cc(C(F)(F)F)c12
outcome: inactive

CCOC(=O)C1=C(C)NC(C)=C(C(=O)OCC)C1c1ccc([N+](=O)[O-])s1
outcome: inactive

CS(=O)(=O)N1CCCC(C(=O)Nc2ccc(F)c(F)c2)C1 (stereo not drawn)
outcome: inactive

CC1(C)CC(=O)C2=C(C1)OC1=C(C2)C(=O)CC(C)(C)C1
outcome: inactive

Oc1[nH]c2ccccc2c1N=Nc1ccccc1
outcome: inactive

O=C(NNc1cc(Cl)ccc1Cl)c1cccs1
outcome: inactive

Cc1nn(-c2ccccc2Cl)c(Cl)c1/C=N/Nc1nc2ccccc2s1
outcome: inactive

Cc1ccc(Cn2c(=N)c(C(=O)NC3CCCC3)cc3c(=O)n4ccccc4nc32)cc1
outcome: inactive

CC(=O)Nc1ccc2c(c1)N(C(=O)CN(C)C)c1ccccc1CC2
outcome: inactive

CC(=O)Nc1c(N)c2ccccc2oc1=O
outcome: inactive

CSc1nsc2nc(=O)c(/C=C3\C=Nc4ccccc43)c(N)n12
outcome: inactive

CCn1nnnc1SCC(=O)N(C)C1CCS(=O)(=O)C1 (stereo not drawn)
outcome: inactive

CCc1cc(C(=O)c2ccc(OC)cc2)c(N)s1
outcome: inactive
